# Source: the supplement of paper PMC8975748
# Where a name gives a salt, the structure may show the parent alone. ± gives the standard deviation of the averaged measurements.
# Key:
# [1] = system: Saccharomyces cerevisiae BY4741 SeMeCo community; assay: z-score of prototroph abundance vs DMSO median; higher = larger share of this subpopulation than in DMSO controls; settings: 10 µM; 24 h; SM minimal medium; subpopulation (auxotrophy): Prototroph
# In short: (§1)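 Automated confocal microscopy of paraformaldehyde-fixed cells was used to follow a Saccharomyces cerevisiae BY4741 community carrying four plasmids, each restoring one auxotrophy and encoding a distinct fluorescent protein. The community was pre-grown overnight to OD600 1.0, diluted to 0.3, and added at 70 µl to 384-well plates acoustically predosed with library drugs (10 µM final) for 24 h of growth in minimal SM medium. Single-auxotroph fluorescent strains set thresholds and autofluorescence correction, and each subpopulation's abundance was scored as a z-score against the vehicle-well median.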
# [2] = system: Saccharomyces cerevisiae BY4741 SeMeCo community; assay: z-score of subpopulation abundance vs DMSO median, subpopulation auxotrophic for M; higher = larger share of this subpopulation than in DMSO controls; settings: 10 µM; 24 h; SM minimal medium; subpopulation (auxotrophy): M
# In short: as §1
# [3] = system: Saccharomyces cerevisiae BY4741 SeMeCo community; assay: z-score of subpopulation abundance vs DMSO median, subpopulation auxotrophic for L; higher = larger share of this subpopulation than in DMSO controls; settings: 10 µM; 24 h; SM minimal medium; subpopulation (auxotrophy): L
# In short: as §1
# [4] = system: Saccharomyces cerevisiae BY4741 SeMeCo community; assay: z-score of subpopulation abundance vs DMSO median, subpopulation auxotrophic for U; higher = larger share of this subpopulation than in DMSO controls; settings: 10 µM; 24 h; SM minimal medium; subpopulation (auxotrophy): U
# In short: as §1
# [5] = system: Saccharomyces cerevisiae BY4741 SeMeCo community; assay: z-score of subpopulation abundance vs DMSO median, subpopulation auxotrophic for H; higher = larger share of this subpopulation than in DMSO controls; settings: 10 µM; 24 h; SM minimal medium; subpopulation (auxotrophy): H
# In short: as §1
# [6] = system: Saccharomyces cerevisiae BY4741 SeMeCo community; assay: z-score of subpopulation abundance vs DMSO median, subpopulation auxotrophic for LU; higher = larger share of this subpopulation than in DMSO controls; settings: 10 µM; 24 h; SM minimal medium; subpopulation (auxotrophy): LU
# In short: as §1
# [7] = system: Saccharomyces cerevisiae BY4741 SeMeCo community; assay: z-score of subpopulation abundance vs DMSO median, subpopulation auxotrophic for LM; higher = larger share of this subpopulation than in DMSO controls; settings: 10 µM; 24 h; SM minimal medium; subpopulation (auxotrophy): LM
# In short: as §1
# [8] = system: Saccharomyces cerevisiae BY4741 SeMeCo community; assay: z-score of subpopulation abundance vs DMSO median, subpopulation auxotrophic for HM; higher = larger share of this subpopulation than in DMSO controls; settings: 10 µM; 24 h; SM minimal medium; subpopulation (auxotrophy): HM
# In short: as §1
# [9] = system: Saccharomyces cerevisiae BY4741 SeMeCo community; assay: z-score of subpopulation abundance vs DMSO median, subpopulation auxotrophic for HU; higher = larger share of this subpopulation than in DMSO controls; settings: 10 µM; 24 h; SM minimal medium; subpopulation (auxotrophy): HU
# In short: as §1
# [10] = system: Saccharomyces cerevisiae BY4741 SeMeCo community; assay: z-score of subpopulation abundance vs DMSO median, subpopulation auxotrophic for HLU; higher = larger share of this subpopulation than in DMSO controls; settings: 10 µM; 24 h; SM minimal medium; subpopulation (auxotrophy): HLU
# In short: as §1
# [11] = system: Saccharomyces cerevisiae BY4741 SeMeCo community; assay: z-score of subpopulation abundance vs DMSO median, subpopulation auxotrophic for HUM; higher = larger share of this subpopulation than in DMSO controls; settings: 10 µM; 24 h; SM minimal medium; subpopulation (auxotrophy): HUM
# In short: as §1
# [12] = system: Saccharomyces cerevisiae BY4741 SeMeCo community; assay: z-score of subpopulation abundance vs DMSO median, subpopulation auxotrophic for LUM; higher = larger share of this subpopulation than in DMSO controls; settings: 10 µM; 24 h; SM minimal medium; subpopulation (auxotrophy): LUM
# In short: as §1
# [13] = system: Saccharomyces cerevisiae BY4741 SeMeCo community; assay: z-score of subpopulation abundance vs DMSO median, subpopulation auxotrophic for HLUM; higher = larger share of this subpopulation than in DMSO controls; settings: 10 µM; 24 h; SM minimal medium; subpopulation (auxotrophy): HLUM
# In short: as §1
# [14] = system: Saccharomyces cerevisiae BY4741 SeMeCo community; assay: mean cell size (pixel area) (pixels); higher = larger cells; settings: 10 µM; 24 h; SM minimal medium
# In short: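 Yeast cells were fixed with paraformaldehyde, imaged by automated confocal microscopy and analysed in Harmony to obtain mean cell pixel area per well. They came from a four-plasmid fluorescent Saccharomyces cerevisiae BY4741 community, each plasmid complementing one auxotrophy and carrying a fluorescent marker. Before imaging, 70 µl of culture at OD600 = 0.3 was incubated for 24 h in SM medium in 384-well plates predosed acoustically with drug (final 10 µM). Values are means of 3 replicates. Same SeMeCo high-content imaging drug screen: Selleck FDA-approved drugs at 10 µM, 24 h in SM medium, 384-well plates, 3 replicates.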
# [15] = system: Saccharomyces cerevisiae BY4741 SeMeCo community; assay: z-score of subpopulation abundance vs DMSO median, subpopulation auxotrophic for UM; higher = larger share of this subpopulation than in DMSO controls; settings: 10 µM; 24 h; SM minimal medium; subpopulation (auxotrophy): UM
# In short: as §1
# [16] = system: Saccharomyces cerevisiae BY4741 SeMeCo community; assay: z-score of subpopulation abundance vs DMSO median, subpopulation auxotrophic for HL; higher = larger share of this subpopulation than in DMSO controls; settings: 10 µM; 24 h; SM minimal medium; subpopulation (auxotrophy): HL
# In short: as §1
# [17] = system: Saccharomyces cerevisiae BY4741 SeMeCo community; assay: z-score of subpopulation abundance vs DMSO median, subpopulation auxotrophic for HLM; higher = larger share of this subpopulation than in DMSO controls; settings: 10 µM; 24 h; SM minimal medium; subpopulation (auxotrophy): HLM
# In short: as §1
Compound,z-score of prototroph abundance [1],z-score of subpopulation abundance [2],z-score of subpopulation abundance [3],z-score of subpopulation abundance [4],z-score of subpopulation abundance [5],z-score of subpopulation abundance [6],z-score of subpopulation abundance [7],z-score of subpopulation abundance [8],z-score of subpopulation abundance [9],z-score of subpopulation abundance [10],z-score of subpopulation abundance [11],z-score of subpopulation abundance [12],z-score of subpopulation abundance [13],mean cell size [14],z-score of subpopulation abundance [15],z-score of subpopulation abundance [16],z-score of subpopulation abundance [17]
c1ccc(-c2ccc(C(c3ccccc3)n3ccnc3)cc2)cc1 (stereo not drawn) [Bifonazole],-0.9,3.3,-1.29,-0.36,1.08,-0.8,0.64,-0.61,1.01,0.9,0.21,0.94,2.46,–,–,–,–
O=C(Cn1ccnc1[N+](=O)[O-])NCc1ccccc1 [Benznidazole],0.22,-0.28,0.22,–,-0.18,-0.43,0.19,-0.4,-0.83,-0.74,–,0.15,-0.21,12.49 ± 0.12,0.13,0.08,–
Nc1ccc(S(N)(=O)=O)cc1 [Sulfanilamide],0.43,-0.87,-1.4,0.22,-0.45,-0.14,-1.02,–,-1.15,-1.52,–,-0.2,-0.65,12.4 ± 0.23,0.11,-1.05,–
CC[N+](C)(C)c1cccc(O)c1 [Edrophonium chloride],-0.67,0.34,-0.53,1.2,-1.41,1.17,–,-0.15,–,-0.56,–,0.48,0.62,12.28 ± 0.12,0.7,-0.46,–
Cc1nccn1CC1CCc2c(c3ccccc3n2C)C1=O (stereo not drawn) [Ondansetron HCl],0.89,-1.05,–,0.47,-0.7,-0.06,-0.49,-0.93,-0.51,-0.69,-0.03,-0.9,-0.89,12.4 ± 0.2,0.08,–,-0.71
CN[C@@H]1[C@@H](O)[C@@H](O[C@@H]2[C@@H](O)[C@H](O[C@H]3O[C@H](CN)[C@@H](O)[C@H](O)[C@H]3O)[C@@H](N)C[C@H]2NC(=O)[C@@H](O)CN)OC[C@]1(C)O [Isepamicin Sulphate],-0.32,0,-1.49,1.4,-0.38,-0.44,-0.22,-0.49,–,-0.42,–,0.03,-0.09,–,1.19,-1.07,–
CN[C@@H]1[C@@H](O[C@H]2O[C@H](CO)[C@@H](N)[C@H](O)[C@H]2O)OC2C[C@@H](N)[C@@H](O[C@H]3[C@H](O)[C@@H](O)[C@H](N)C[C@@H]3N)OC2[C@@H]1O (stereo partly drawn) [Apramycin Sulfate],-0.43,-0.24,-0.01,0.87,-0.41,0.41,0.1,0.03,-0.09,0.36,–,–,1.47,–,–,0.24,–
CN(C)c1ccc(O)c2c1C[C@H]1C[C@H]3[C@H](N(C)C)C(=O)C(C(N)=O)=C(O)[C@@]3(O)C(=O)C1=C2O [Minocycline HCl],-0.28,0.32,-0.03,0.78,-0.15,0.63,0.75,-0.22,-0.3,0.06,-0.12,0.3,0.19,–,0.25,–,–
NC(=O)C(c1ccccc1)(c1ccccc1)[C@@H]1CCN(CCc2ccc3c(c2)CCO3)C1 [Darifenacin HBr],0.34,0.85,–,0.01,-1.43,-0.1,–,-0.73,-0.14,-0.45,0.05,-0.55,–,12.4 ± 0.39,0.53,-0.56,-0.63
Cc1cccc(Nc2ccccc2C(=O)O)c1C [Mefenamic Acid],0.48,0.15,–,-0.58,-0.41,-0.62,–,-0.11,–,-0.38,-0.64,-0.45,-0.2,12.4 ± 0.21,-0.74,–,-0.42
CN(C)c1cc(NC(=O)CNC(C)(C)C)c(O)c2c1CC1CC3C(N(C)C)C(=O)C(C(N)=O)=C(O)C3(O)C(=O)C1=C2O (stereo not drawn) [Tigecycline],0.44,-1.16,–,0.22,0.59,-0.07,-0.64,-0.15,1.34,-0.27,-0.19,-0.85,-0.04,–,-0.23,-0.79,0.02
C=C1CCN([C@H](C)[C@](O)(Cn2cncn2)c2ccc(F)cc2F)CC1 [Efinaconazole],-9.55,2.69,–,-0.68,–,-1.98,2.18,3.94,–,3,7.05,–,20.3,11.3 ± 0.097,16.2,11.6,10.7
OC(c1cc(C(F)(F)F)nc2c(C(F)(F)F)cccc12)C1CCCCN1 (stereo not drawn) [Mefloquine HCl],-0.39,-0.32,–,–,-0.01,1.02,–,0.44,-0.36,0.29,0.3,0.86,0.33,12.3 ± 0.37,0.92,0.36,0
CO[C@H]1C[C@@H]2CC[C@@H](C)[C@@](O)(O2)C(=O)C(=O)N2CCCC[C@H]2C(=O)O[C@H]([C@H](C)C[C@@H]2CC[C@@H](O)[C@H](OC)C2)CC(=O)[C@H](C)/C=C(\C)[C@@H](O)[C@@H](OC)C(=O)[C@H](C)C[C@H](C)/C=C/C=C/C=C/1C [Rapamycin (Sirolimus)],-18.4,-2.04,–,3.85,14.3,3.56,5.67,21.4,–,21,33,11.9,–,14.19 ± 0.085,13.7,13.8,16
Oc1ccc(Cl)c2cccnc12 [Cloxiquine],–,5.82,–,-1.71,–,6.41,8.36,26.6,11.8,17.6,14.5,22.1,–,14.28 ± 0.12,6.45,–,64
